Most compounds without a hit are left out; they make up all but 1.5% or so of the library.
GLD-1 TGE inh: GLD-1-TGE RNA interaction inhibition (C. elegans) | Q17339 | inhibition, % at 5.96 µM | 320,000 tested, 0.44% active | purified GLD-1 + fluorescein TGE RNA, fluorescence polarization;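 active = percent inhibition above a per-plate cutoff, the plate mean of test compounds plus 3 SD, cut at about 30% in these data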
BCLXL inh: blocks human Bcl-xL binding to Bim BH3 peptide. Q07817. GST-Bcl-xL / FITC-Bim BH3 peptide fluorescence polarization. inhibition, % at 10.9 µM. 320,000 tested, 0.7% active;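 active = inhibition above the mean of all tested compounds plus 3 SD, cutoff set per campaign, cut at about 30% in these data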;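 also: inhibitors lower millipolarization by displacing the labeled peptide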
Target sequence (Q07817 whole entry, looked up): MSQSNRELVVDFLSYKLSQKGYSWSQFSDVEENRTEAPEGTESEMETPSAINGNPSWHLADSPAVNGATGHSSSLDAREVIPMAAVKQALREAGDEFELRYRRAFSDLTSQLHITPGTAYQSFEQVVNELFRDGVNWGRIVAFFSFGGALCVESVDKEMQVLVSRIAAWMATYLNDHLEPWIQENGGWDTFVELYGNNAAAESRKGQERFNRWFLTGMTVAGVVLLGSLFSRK
MEX-5 binding: C. elegans MEX-5 TCR-2 RNA binding activity. 300,000 tested, 0.38% active. activity score (negative = inhibition of binding), % at 10 µM. MEX-5/FITC-TCR2 RNA binding, fluorescence polarization; hits give low values;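 active = inhibition past about -25% in most replicates, and total fluorescence under double the plate's negative control median, limit read from the data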
Target sequence (Q9XUB2 whole entry, looked up): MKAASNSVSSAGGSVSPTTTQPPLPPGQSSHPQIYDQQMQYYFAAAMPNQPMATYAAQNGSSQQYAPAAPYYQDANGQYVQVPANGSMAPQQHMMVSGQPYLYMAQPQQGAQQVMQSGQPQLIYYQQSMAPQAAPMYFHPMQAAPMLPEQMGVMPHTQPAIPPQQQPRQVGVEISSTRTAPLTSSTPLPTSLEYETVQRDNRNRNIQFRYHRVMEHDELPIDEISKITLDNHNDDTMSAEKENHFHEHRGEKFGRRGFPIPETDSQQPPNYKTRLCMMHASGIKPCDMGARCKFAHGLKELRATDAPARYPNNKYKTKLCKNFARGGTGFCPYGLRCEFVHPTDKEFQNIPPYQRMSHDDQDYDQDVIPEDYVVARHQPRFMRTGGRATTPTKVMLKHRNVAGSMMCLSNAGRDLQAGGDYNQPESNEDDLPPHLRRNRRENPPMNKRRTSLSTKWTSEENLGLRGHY
MCL1 BIM primary: inhibitors of human MCL1 binding to BIM-BH3 peptide. 320,000 tested, 0.68% active. GST-MCL1 / FITC-Bim-BH3 fluorescence polarization. AID 2057. inhibition, % at 10.9 µM. Q07820;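 active = inhibition above the mean inhibition of all tested compounds plus 3 SD, set per campaign, cut at about 40% in these data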;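 also: higher means more loss of mP so more displacement of Bim peptide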
E coli Lon inh: inhibitors of E. coli Lon protease. P0A9M0. purified E. coli Lon protease, fluorescence polarization. inhibition, % at 7.94 µM. 360,000 tested, 0.42% active; in the data active = inhibition above about 13%, passing the limit was not always enough
EBV gp42 inh: EBV gp42 inhibition. Q1HVG2. Fluorescence polarization binding assay, mP read-out. inhibition, % (tested at 21.74 µM). 220,000 tested, 0.42% active. AID 1085; in the data active = inhibition above about 50%
E coli Lon conf: E. coli Lon inhibition confirmation. shares compounds with E coli Lon inh. purified E. coli Lon, fluorescence polarization. inhibition, % at 7.94 µM. 1,400 tested, 31% active. AID 602230; in the data active = inhibition above about 16%
Large screens that a line does not name were inactive (follow-up assays come after a bar, where shown).

COC(=O)Cn1c(O)c(N=NC(=O)CNC(=O)c2ccc3c(c2)OCCO3)c2ccccc21	E coli Lon inh 21 (no result: EBV gp42 inh) | E coli Lon conf inactive
Cc1ccccc1-n1c(SC/C(O)=C(\C#N)c2nc3ccccc3[nH]2)nnc1-c1ccncc1	none
O=C(c1ccc([N+](=O)[O-])cc1)N1CCC(n2nnc3cc(F)ccc32)CC1	none
CCOc1ccc(C2C(C#N)=C(N)N3C(=C2C#N)Sc2ccccc23)cc1 (stereo unspecified)	none (no result: EBV gp42 inh)
NS(=O)(=O)c1ccc(N/N=C/c2ccc(O)c(O)c2O)c([N+](=O)[O-])c1	E coli Lon inh 21, EBV gp42 inh 97 (no result: GLD-1 TGE inh, BCLXL inh, MEX-5 binding, MCL1 BIM primary) | E coli Lon conf 38
O=C1CCNc2ccc(-c3ccccc3)cc21	MEX-5 binding -67, E coli Lon inh 73, EBV gp42 inh active | E coli Lon conf active
Cc1c(C(=O)NCc2ccc3c(c2)cc(C)n3C)cccc1[N+](=O)[O-]	E coli Lon inh 31.1 | E coli Lon conf inactive
CC(=O)Nc1ccc(NC(=O)CCc2nc3sc4c(c3c(=O)[nH]2)CCCC4)cc1	none (no result: EBV gp42 inh)
Cc1cc(C(=O)CSc2nnc(CCC(N)=O)n2C)c(C)n1C1CC1	none (no result: GLD-1 TGE inh, BCLXL inh, MEX-5 binding, MCL1 BIM primary, EBV gp42 inh)
O=C(COC(=O)c1c[nH]c2ccccc12)Nc1ccc([N+](=O)[O-])cc1	none (no result: MEX-5 binding, EBV gp42 inh)
Nc1nc(Cl)cc(Oc2ccc([N+](=O)[O-])cc2)n1	E coli Lon inh 16.3 (no result: EBV gp42 inh) | E coli Lon conf 20.2
COc1ccccc1C(CC(=O)Nc1ccc(C)c(C)c1)c1ccc(OC(C)C)cc1 (stereo unspecified)	none
COc1ccc(C2Nc3ccccc3NC3=C2C(=O)CC(C)(C)C3)cc1O (stereo unspecified)	E coli Lon inh 19 (no result: EBV gp42 inh) | E coli Lon conf inactive
OCCC1CN(Cc2ccsc2)CCN1C1CCCC1 (stereo unspecified)	E coli Lon inh 20 | E coli Lon conf inactive
COc1ccc(C=NOCC(=O)OCC(=O)Nc2ccc(OC)cc2)cc1	E coli Lon inh 50 (no result: BCLXL inh, MEX-5 binding, MCL1 BIM primary, EBV gp42 inh) | E coli Lon conf 21
Cc1cc2cc(CNC(=S)Nc3ccc(OC(F)(F)F)cc3)ccc2n1C	E coli Lon inh 19.1 | E coli Lon conf 19.1
O=C(N/N=C/c1ccccc1)C(=O)N/N=C/c1ccccc1	E coli Lon inh 20 (no result: EBV gp42 inh) | E coli Lon conf inactive
O=C1c2ccc3c4c(ccc(c24)C(=O)N1CCCCO)C(=O)N(CCCCO)C3=O	E coli Lon inh 50 (no result: GLD-1 TGE inh, BCLXL inh, MCL1 BIM primary) | E coli Lon conf 50
O=C(c1cc(COc2ccc(F)cc2F)on1)N1CC2C[C@@H]3CC1C[C@H](C2)C3	none (no result: EBV gp42 inh)
O=C(NC1CCCCC1)c1cc(S(=O)(=O)N2CCCCC2)ccc1N1CCOCC1	E coli Lon inh 20 (no result: MEX-5 binding, EBV gp42 inh) | E coli Lon conf inactive
COc1ccccc1C(NC(C)=O)c1cc(Cl)c2cccnc2c1O (stereo unspecified)	none (no result: EBV gp42 inh)
CC1CCC2(CC1)NC(=O)N(CC(=O)Nc1ccc3c(c1)OCCO3)C2=O (stereo unspecified)	none
CCN(CC)Cc1cc(O)c(CN(CC)CC)cc1O	MEX-5 binding -39, E coli Lon inh 35 (no result: GLD-1 TGE inh, BCLXL inh, MCL1 BIM primary) | E coli Lon conf 30
Cc1cc2nc(-c3ccco3)c(Cc3ccccc3C(F)(F)F)n2c(C)c1Br	none (no result: GLD-1 TGE inh, BCLXL inh, MEX-5 binding, MCL1 BIM primary, EBV gp42 inh)
CC(C)N1CCc2c(sc(NC(=O)c3ccc(C(=O)c4ccccc4)cc3)c2C(N)=O)C1	none (no result: EBV gp42 inh)
CC(=O)NC(c1ccc(C(C)C)cc1)c1c(O)ccc2ccccc12 (stereo unspecified)	none (no result: EBV gp42 inh)
COc1cc2c(cc1OC)C(c1ccc(-c3cc(Cl)ccc3Cl)o1)=NCC2	none
CC(=O)Nc1ccc(O)c(-c2nc3ccccc3s2)c1	none
Clc1cccc(NCc2cn3cccnc3n2)c1	E coli Lon inh 17.2 | E coli Lon conf inactive
O=CNCCCc1nc2ccccc2n1CCc1ccccc1	E coli Lon inh 18.0 (no result: GLD-1 TGE inh, BCLXL inh, MCL1 BIM primary, EBV gp42 inh) | E coli Lon conf inactive
O=C(Cc1ccc(Cl)cc1)Nc1cc(Cl)ccn1	none (no result: EBV gp42 inh)
O=C1CCCC/C1=C\Nc1ccc(C(=O)O)c(O)c1	E coli Lon inh 44 | E coli Lon conf inactive
CC(C)C[C@H]1CNC(=S)N1C[C@H]1CCCN1C[C@H](Cc1ccc(O)cc1)N1C[C@H](Cc2ccccc2)N(CC2CCCCCC2)C1=S	none (no result: GLD-1 TGE inh, BCLXL inh, MEX-5 binding, MCL1 BIM primary, EBV gp42 inh)
CN1CCN(C(=O)c2ccc(-c3cnc4cccnn34)cc2)CC1	none (no result: GLD-1 TGE inh, BCLXL inh, MEX-5 binding, MCL1 BIM primary, EBV gp42 inh)
O=C(Cn1sc2ccccc2c1=O)Nc1ccccc1	none (no result: GLD-1 TGE inh, BCLXL inh, MEX-5 binding, MCL1 BIM primary, EBV gp42 inh)
NS(=O)(=O)c1ccc(NC(=O)COc2ccc(S(=O)(=O)N3CCCC3)cc2)cc1	none (no result: EBV gp42 inh)
COc1ccc(CCNc2c(C=O)c(=O)[nH]c3ccccc23)cc1OC	none (no result: EBV gp42 inh)
Cc1ccc(NC2=CC(=O)CC(C)(C)C2)c(N)c1	E coli Lon inh 79 | E coli Lon conf inactive
COc1ccc(-n2nc3c(c2NC(=O)c2ccccc2S(=O)(=O)C(F)F)CS(=O)(=O)C3)cc1	none (no result: EBV gp42 inh)
NNC(=O)c1snnc1-c1ccccc1	none
O=C(Nc1cccc2ccccc12)c1csc([C@@H]2O[C@H](CO)[C@@H](O)[C@H]2O)n1	none (no result: GLD-1 TGE inh, BCLXL inh, MEX-5 binding, MCL1 BIM primary, EBV gp42 inh)
CN(C)Cc1ccccc1-c1cccc2nccn12	E coli Lon inh 17 (no result: GLD-1 TGE inh, BCLXL inh, MEX-5 binding, MCL1 BIM primary, EBV gp42 inh) | E coli Lon conf inactive
COc1cccc(/C=C2\N=C(SC)SC2=O)c1OC	none
S=c1[nH]nc(-c2ccccn2)n1/N=C/c1ccc(Cl)cc1	E coli Lon inh 18 | E coli Lon conf inactive
COC/C=C/C1=CC2=CC(=O)C(C)(OC(=O)c3cnc4ccccc4n3)C(=O)C2=CN1CCOC (stereo unspecified)	E coli Lon inh 29 (no result: EBV gp42 inh) | E coli Lon conf inactive
COc1ccc(Cl)cc1N(CC(=O)Nc1ccccc1C(=O)N1CCCC1)S(C)(=O)=O	E coli Lon inh 18 (no result: EBV gp42 inh) | E coli Lon conf inactive
CC1(C)CC(=O)C2=C(C1)Nc1ccccc1NC2c1ccccc1F (stereo unspecified)	E coli Lon inh 34 (no result: EBV gp42 inh) | E coli Lon conf inactive
CC(C)C(=O)NNS(=O)(=O)c1ccccc1[N+](=O)[O-]	E coli Lon inh 15 | E coli Lon conf inactive
CCOc1ccc(C(=O)NCC(=O)NNC(=O)CN(C)S(=O)(=O)c2ccc(Cl)cc2)cc1	none (no result: EBV gp42 inh)
Cc1ccc(C(c2c(C)n(C)n(-c3ccccc3)c2=O)c2c(C)n(C)n(-c3ccccc3)c2=O)s1	none
Cc1cc(NC(=O)CSc2cn(CCNC(=O)c3ccccc3)c3ccccc23)no1	E coli Lon inh 19.9 | E coli Lon conf inactive
C=CCN(C(=O)COc1ccccc1)c1nnc(-c2ccncc2)s1	E coli Lon inh 18 | E coli Lon conf inactive
CCC(=O)N(Cc1ccc(C)cc1)Cc1cc2cc3c(cc2[nH]c1=O)OCO3	E coli Lon inh 21 | E coli Lon conf inactive
Cc1c(NS(=O)(=O)c2cc(C(=O)NCc3cccc(Cl)c3)ccc2Cl)c(=O)n(-c2ccccc2)n1C	none (no result: GLD-1 TGE inh, BCLXL inh, MEX-5 binding, MCL1 BIM primary, EBV gp42 inh)
CN1/C(=C/C=C(/C#N)C(N)=O)C(C)(C)c2ccccc21	none
